Here are results for 27 molecules from PubChem BioAssay (Tox21).

The nature of experiment [1]: qHTS RealTime-Glo MT Cell Viability Assay in HEK293 cells - 0 hour (AID 1224880). Note: top concentration of the series differs between compounds; nearly all actives have a fitted effect of over 45% in size. An outline of the steps:
(§1)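 Cells were seeded together with NanoLuc luciferase and a prosubstrate that viable cells reduce to a luciferase substrate. After a 5 h incubation at 37 C/5% CO2, compounds were added and luminescence was measured repeatedly during 40 h of treatment.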
On the technique in general: In qHTS, concentration-response curves come from the screen itself.

A short description of experiment [2]: A CellTox Green Cytotoxicity Assay to monitor cytotoxicity in HEK293 cells - 32 hour (AID 1224881). Note: nearly all actives have a fitted effect of over 40% in size. Summed up:
(§2)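 Nonlytic real-time cytotoxicity: HEK293 + CellTox Green reagent plated, 5 h preincubation, pintool compound addition (23 nL in DMSO), 37 C for 40 h, fluorescence measured at successive time points.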

Experiment [3] can be described thus: A CellTox Green Cytotoxicity Assay to monitor cytotoxicity in HepG2 cells - 0 hour (AID 1224882). Note: nearly all actives have a fitted effect of over 35% in size. An outline of the steps: (§3)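 Read-out is fluorescence of a cyanine dye excluded from live cells that stains DNA of dead HepG2 cells, with signal proportional to cytotoxicity. Plates were read at 0, 8, 16, 24, 32 and 40 h after compound addition.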
Experiment [4] is described as follows: A CellTox Green Cytotoxicity Assay to monitor cytotoxicity in HepG2 cells - 32 hour (AID 1224883). Note: nearly all actives have a fitted effect of over 50% in size. An outline of the steps:
as §3

Experiment [5] is described as follows: A CellTox Green Cytotoxicity Assay to monitor cytotoxicity in HEK293 cells - 8 hour (AID 1224884). Note: nearly all actives have a fitted effect of over 35% in size. Summed up:
as §2

The nature of experiment [6]: qHTS RealTime-Glo MT Cell Viability Assay in HepG2 cells - 16 hour (AID 1224885). Note: nearly all actives have a fitted effect of over 50% in size. Summed up:
(§4)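 Real-time, nonlytic viability: 600 HepG2 cells/well mixed with NanoLuc enzyme plus prosubstrate; 5 h settle, compound (DMSO) added by pintool; luminescence monitored over 40 h at 37 C.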

Experiment [7] can be described thus: qHTS RealTime-Glo MT Cell Viability Assay in HEK293 cells - 24 hour (AID 1224886). Note: nearly all actives have a fitted effect of over 50% in size. Note: potency is the fitted concentration of half-maximal effect. An outline of the steps: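 Cells + reagent dispensed (600 cells/well, HEK293) → 5 h at 37 C/5% CO2 → 23 nL compound in DMSO pinned → 40 h at 37 C → luminescence read at 0, 8, 16, 24, 32, 40 h.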
Experiment [8] is described as follows: qHTS RealTime-Glo MT Cell Viability Assay in HEK293 cells - 8 hour (AID 1224887). Note: top concentration of the series differs between compounds; nearly all actives have a fitted effect of over 50% in size. Summed up:
as §1

The nature of experiment [9]: A CellTox Green Cytotoxicity Assay to monitor cytotoxicity in HEK293 cells - 16 hour (AID 1224888). Note: nearly all actives have a fitted effect of over 35% in size. Summed up: as §2
The nature of experiment [10]: qHTS RealTime-Glo MT Cell Viability Assay in HepG2 cells - 0 hour (AID 1224889). Note: nearly all actives have a fitted effect of over 50% in size. Summed up: as §4

Values joined by “and” are separate entries in the source; they are usually repeats but may differ in a detail not shown here. Identical values can stand only once. Inconclusive results are not listed. Active and inactive are the calls of the source. Calls come from the whole dose curve; as a rule, active = well fitted curve in the direction sought with a large enough effect in the repeat runs; inconclusive = weak or mixed curves; inactive = no such curve, though single readings can be large; an effect the other way counts as inactive or inconclusive.

Regarding `COC(=O)CCCC(=O)OC`, the outcome in experiment [1], in experiment [3] and in experiment [5] was inactive. Further, the Potency result in [2], in experiment [4], in experiment [6], in experiment [7], in [8] and in experiment [9] was “inactive” throughout. In addition, the Potency entry in experiment [10] is “inactive”.
As for `COc1ccc([N+](=O)[O-])cc1N`, the result in experiment [1], in [3] and in [5] was inactive. The Potency entry in [2], in experiment [4], in experiment [6], in [7], in experiment [8] and in experiment [9] was “inactive” each time. Further, in [10], the Potency entry is “inactive”.
As to `C=C(C)CNCC`, the outcome in experiment [1], in [3] and in [5] was inactive. The Potency result in [2], in [4], in [6], in [7], in experiment [8] and in experiment [9] was “inactive” in each case. The Potency result in experiment [10] is “inactive”.
On to `N#Cc1ccccc1`, for which the call in experiment [1], in [3] and in experiment [5] was inactive. Also, the Potency result in experiment [2], in [4], in [6], in experiment [7], in [8] and in experiment [9] was “inactive” each time. Also, the Potency entry in experiment [10] was “inactive”.
`CC(=O)OCc1ccco1`: the molecule was called inactive in [1], in experiment [3] and in experiment [5]. Besides, the Potency entry in experiment [2], in experiment [4], in [6], in experiment [7], in experiment [8] and in experiment [9] was “inactive” throughout. Moreover, the Potency result in [10] was “inactive”.
As for `C=CC(=O)OCCC(=O)O`, the result in experiment [1], in experiment [3] and in [5] was inactive. Besides, the Potency result in experiment [2], in experiment [4], in [6], in experiment [7], in experiment [8] and in [9] was “inactive” each time. Also, in experiment [10], the Potency entry is “inactive”.
Take `O=S(=O)(O)c1ccc(N=Nc2c(O)ccc3cc(S(=O)(=O)O)ccc23)cc1`: the call in [1], in experiment [3] and in experiment [5] was inactive. The Potency entry in experiment [2], in experiment [4], in experiment [6], in experiment [7], in experiment [9] and in experiment [10] was “inactive” each time.
Turning to `CN1C(=O)CC[C@H]1c1cccnc1`, the molecule was classed as inactive in experiment [1], in experiment [3] and in experiment [5]. The Potency entry in experiment [2], in [4], in experiment [6], in experiment [7], in experiment [8] and in experiment [9] was “inactive” in each case. The Potency entry in [10] was “inactive”.
`CC(=O)CC(C)(C)O`: the call in [1], in experiment [3] and in experiment [5] was inactive. The Potency result in experiment [2], in [4], in [6], in experiment [7], in [8] and in experiment [9] was “inactive” each time. Also, the Potency result in [10] was “inactive”.
Take `OCc1ccccc1`: the molecule was called inactive in experiment [1], in [3] and in [5]. Moreover, the Potency entry in experiment [2], in experiment [4], in experiment [6], in experiment [7], in experiment [8] and in experiment [9] was “inactive” in each case. The Potency result in [10] was “inactive”.
Turning to `CN(C)c1ccc(Cc2ccc(N(C)C)cc2)cc1`, the molecule was classed as inactive in experiment [1], in experiment [3] and in experiment [5]. The Potency entry in experiment [2], in experiment [4], in experiment [6], in experiment [9] and in experiment [10] was “inactive” in each case. Further, in [7], the Potency was 22 µM (active) and 21.9 µM (active).
Take `CCO[Si](CCCN)(OCC)OCC`: the molecule was classed as inactive in experiment [1], in experiment [3] and in experiment [5]. The Potency result in [2], in experiment [4], in experiment [6], in experiment [7], in experiment [8] and in [9] was “inactive” throughout. Moreover, in experiment [10], the Potency result was “inactive”.
As to `CCNC(=S)NCC`, the result in [1], in experiment [3] and in experiment [5] was inactive. The Potency result in experiment [2], in experiment [4], in [6], in experiment [7], in experiment [8] and in experiment [9] was “inactive” throughout. Besides, the Potency result in [10] was “inactive”.
For `NCCNCCN`, the call in experiment [1], in [3] and in [5] was inactive. Further, the Potency result in [2], in experiment [4], in [6], in experiment [7], in experiment [8] and in [9] was “inactive” each time. For the same molecule, the Potency entry in experiment [10] was “inactive”.
For `CC(C)CCCCCCCOC(=O)CCCCC(=O)OCCCCCCCC(C)C`, the molecule was classed as inactive in experiment [1], in [3] and in [5]. Further, the Potency entry in [2], in experiment [4], in experiment [6], in [7], in experiment [8] and in experiment [9] was “inactive” in each case. Besides, in experiment [10], the Potency entry is “inactive”.
Consider `COc1ccc(N)c(C)c1`, for which the outcome in [1], in experiment [3] and in experiment [5] was inactive. The Potency entry in experiment [2], in [4], in [6], in [7], in experiment [8] and in experiment [9] was “inactive” throughout. The Potency entry in [10] is “inactive”.
Consider `CCc1ccccc1CC`, for which the call in [1], in experiment [3] and in [5] was inactive. The Potency result in [2], in [4], in experiment [6], in [7], in experiment [8] and in experiment [9] was “inactive” throughout. For the same molecule, the Potency entry in experiment [10] is “inactive”.
Turning to `COc1ccccc1OCC(O)CO` (configuration not stated), the outcome in [1], in experiment [3] and in experiment [5] was inactive. Moreover, the Potency entry in [2], in experiment [4], in experiment [6], in [7], in experiment [8] and in [9] was “inactive” in each case. Besides, in experiment [10], the Potency entry is “inactive”.
In the case of `OC1C(O)C(O)C(O)C(O)C1O` (configuration not stated), the result in [1], in [3] and in [5] was inactive. The Potency entry in experiment [2], in [4], in experiment [6], in [7], in [8] and in [9] was “inactive” in each case. For the same molecule, the Potency result in experiment [10] is “inactive”.
Take `CC1(C)OC[C@@H]2O[C@@]3(C(=O)O)OC(C)(C)O[C@H]3[C@@H]2O1`: the molecule was classed as inactive in experiment [1], in experiment [3] and in experiment [5]. The Potency result in [2], in experiment [4], in [6], in experiment [7], in experiment [8] and in experiment [9] was “inactive” in each case. For the same molecule, the Potency result in [10] was “inactive”.
For `CCCCCCCC=O`, the outcome in experiment [1], in experiment [3] and in experiment [5] was inactive. The Potency entry in experiment [2], in experiment [4], in [6], in [7], in experiment [8] and in experiment [9] was “inactive” in each case. Besides, in experiment [10], the Potency entry is “inactive”.
With `C[C@]12CCC(=O)C=C1CC[C@@H]1[C@@H]2[C@@H](O)C[C@@]2(C)[C@H]1CC[C@]2(O)C(=O)CO`, the Potency entry in [2], in [4] and in experiment [9] was “inactive” in each case. Besides, the call in experiment [3] and in [5] was inactive.
With `c1ccc2c(c1)Cc1ccccc1-2`, the result in experiment [1], in experiment [3] and in experiment [5] was inactive. In addition, the Potency result in [4], in experiment [6], in experiment [7], in experiment [8], in experiment [9] and in [10] was “inactive” in each case.
For `COC(=O)c1cccnc1`, the molecule was classed as inactive in experiment [1], in experiment [3] and in experiment [5]. The Potency result in experiment [2], in experiment [4], in experiment [6], in experiment [7], in [8] and in [9] was “inactive” throughout. Besides, the Potency entry in experiment [10] is “inactive”.
As for `Cc1ccc(S(=O)(=O)N=C=O)cc1`, the molecule was called inactive in experiment [1], in [3] and in experiment [5]. In addition, the Potency result in [2], in [4], in experiment [6], in [7], in experiment [8] and in [9] was “inactive” throughout. The Potency result in [10] is “inactive”.
Regarding `C[C@]12CC[C@@H]3c4ccc(O)cc4CC[C@H]3[C@@H]1C[C@@H](O)[C@@H]2O`, the outcome in [1], in experiment [3] and in experiment [5] was inactive. Moreover, the Potency result in experiment [2], in experiment [4], in experiment [6], in [7], in experiment [8] and in experiment [9] was “inactive” each time. In experiment [10], the Potency result is “inactive”.
For `CCCCCCCCCCCCCCCC(=O)OC(C)C`, the molecule was classed as inactive in experiment [1], in [3] and in [5]. In addition, the Potency entry in experiment [2], in experiment [4], in [6], in experiment [7], in experiment [8] and in experiment [9] was “inactive” in each case. In addition, the Potency result in [10] was “inactive”.
